# Data reported in the supplement of paper PMC8728848.
# Only a selection was taken, and the strongest signals are over-represented in it overall.
# B1: Siglec-H (Mus musculus), Q4QQK7 (protein)
# chain: MLLSRLLPLLWVLKWASGNCFILPREVIGTYPSLTLELQSVTVQEGLCVLVPCHLIEYPMNRWSDAAFGYWFHEGENTHPDSLVATNKPYQLVQKEMQSRFHFSGDCSLDIRDAQKGDNGSYFFRLEKGGKTWNFCEERISVHVTDLTHSPNISIPQTLELGRPTNVMCSVPWACERGTPPIFSWMSAALISLGPTTTLSSVLTLTPRLQDHGTNLTCQVTFPGAGVTVQKTIQLNVTYNSQNSTAHVSGRVGPGKPRPLADVVQVAMGEAAIKFLLLGICFFFLSKRSHTKRVERPATHMDQAHAVMD
# B2: Langerin CRD (Homo sapiens), Q9UJ71 (protein)
# chain: QVVSQGWKYFKGNFYYFSLIPKTWYSAEQFCVSRNSHLTSVTSESEQEFLYKTAGGLIYWIGLTKAGMEGDWSWVDDTPFNKVQSVRFWIPGEPNNAGNNEHCGNIKAPSLQAWNDAPCDKTFLFICKRPYVPSEPSAWSHPQFEK
# Key:
# Assay in all cases: glycan array binding signal (z-score within array); higher = stronger binding
# Details in all cases: glycan notation: IUPAC condensed, linker removed
# Fuc(a1-2)Gal = molecular target: Fuc(a1-2)Gal
# In short: (§1)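 Glycan array binding is given as a within-array Z-score, which can be read as non-binding when negative. The arrays, 3228 of them, came from the Consortium for Functional Glycomics database and were retained only where the protein sequence was available. Z-scores were averaged across arrays of the same protein sequence at different concentrations or buffers and across linkers.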
# [1] = molecular target: Fuc(a1-2)Gal(b1-3)GalNAc(b1-3)Gal
# In short: as §1
# [2] = molecular target: Fuc(a1-2)Gal(b1-3)GlcNAc(b1-3)Gal(b1-4)Glc
# In short: as §1
# [3] = molecular target: Fuc(a1-2)[GalNAc(a1-3)]Gal(b1-3)GlcNAc
# In short: as §1
# [4] = molecular target: Fuc(a1-3)[Gal(b1-4)]GlcNAc(b1-4)Gal(b1-4)[Fuc(a1-3)]GlcNAc(b1-4)Gal(b1-4)[Fuc(a1-3)]GlcNAc
# In short: as §1
# Fuc(a1-4)GlcNAc = molecular target: Fuc(a1-4)GlcNAc
# In short: as §1
# [5] = molecular target: Gal(b1-3)GalNAc(b1-3)Gal(a1-4)Gal(b1-4)Glc
# In short: as §1
# [6] = molecular target: Gal(b1-4)GlcNAc(b1-3)Gal(b1-4)GlcNAc
# In short: as §1
# [7] = molecular target: Gal(b1-4)GlcNAc(b1-3)[Gal(b1-4)GlcNAc(b1-6)]GalNAc
# In short: as §1
# Gal3S(b1-4)GlcNAc6S = molecular target: Gal3S(b1-4)GlcNAc6S
# In short: as §1
# [8] = molecular target: Neu5Ac(a2-3)Gal(b1-3)[Neu5Ac(a2-6)]GalNAc
# In short: as §1
# [9] = molecular target: Neu5Ac(a2-6)Gal(b1-4)GlcNAc(b1-3)Gal(b1-4)GlcNAc
# In short: as §1
# Neu5Ac(b1-6)GalNAc = molecular target: Neu5Ac(b1-6)GalNAc
# In short: as §1
# [10] = molecular target: Neu5Gc(a2-3)Gal(b1-4)[Fuc(a1-3)]GlcNAc
# In short: as §1
# Fuc(a1-2)Gal(b1-3)GlcNAc = molecular target: Fuc(a1-2)Gal(b1-3)GlcNAc
# In short: as §1
# Fuc(a1-2)[Gal(a1-3)]Gal = molecular target: Fuc(a1-2)[Gal(a1-3)]Gal
# In short: as §1
# Gal(a1-3)Gal(b1-3)GlcNAc = molecular target: Gal(a1-3)Gal(b1-3)GlcNAc
# In short: as §1
# Gal(a1-3)Gal(b1-4)Glc = molecular target: Gal(a1-3)Gal(b1-4)Glc
# In short: as §1
# Gal(a1-6)Glc = molecular target: Gal(a1-6)Glc
# In short: as §1
# Gal(b1-3)Gal(b1-4)GlcNAc = molecular target: Gal(b1-3)Gal(b1-4)GlcNAc
# In short: as §1
# [11] = molecular target: Gal(b1-3)GlcNAc(b1-3)Gal(b1-4)Glc
# In short: as §1
# [12] = molecular target: Gal(b1-3)[Fuc(a1-4)]GlcNAc
# In short: as §1
# [13] = molecular target: Gal(b1-4)GlcNAc(b1-3)[GlcNAc(b1-6)]Gal(b1-4)GlcNAc
# In short: as §1
# [14] = molecular target: Gal(b1-4)GlcNAc(b1-6)[Gal(b1-3)]GalNAc
# In short: as §1
# Gal3S(b1-4)Glc = molecular target: Gal3S(b1-4)Glc
# In short: as §1
# Gal6S(b1-4)Glc6S = molecular target: Gal6S(b1-4)Glc6S
# In short: as §1
# Gal6S(b1-4)GlcNAc6S = molecular target: Gal6S(b1-4)GlcNAc6S
# In short: as §1
# [15] = molecular target: GalNAc(b1-3)Gal(a1-4)Gal(b1-4)GlcNAc
# In short: as §1
# [16] = molecular target: GlcNAc(b1-2)Gal(b1-3)GalNAc
# In short: as §1
# [17] = molecular target: GlcNAc(b1-4)Gal(b1-4)GlcNAc
# In short: as §1
# [18] = molecular target: Man(a1-2)Man(a1-2)Man(a1-3)Man
# In short: as §1
# [19] = molecular target: Man(a1-2)Man(a1-3)[Man(a1-2)Man(a1-6)]Man(a1-6)[Man(a1-2)Man(a1-2)Man(a1-3)]Man(b1-4)GlcNAc(b1-4)GlcNAc
# In short: as §1
# [20] = molecular target: Neu5Ac(a2-3)Gal(b1-3)GalNAc
# In short: as §1
# [21] = molecular target: Neu5Ac(a2-3)Gal(b1-4)GlcNAc(b1-2)Man(a1-3)[Neu5Ac(a2-6)Gal(b1-4)GlcNAc(b1-2)Man(a1-6)]Man(b1-4)GlcNAc(b1-4)GlcNAc
# In short: as §1
# [22] = molecular target: Neu5Ac(a2-3)Gal(b1-4)GlcNAc(b1-6)[Gal(b1-3)]GalNAc
# In short: as §1
# Neu5Ac(a2-8)Neu5Ac = molecular target: Neu5Ac(a2-8)Neu5Ac
# In short: as §1
# [23] = molecular target: Neu5Ac9Ac(a2-6)Gal(b1-4)GlcNAc
# In short: as §1
# [24] = molecular target: Neu5Gc(b2-6)Gal(b1-4)GlcNAc
# In short: as §1
binder,measurement,setting,value
B1,glycan array binding signal (z-score),Fuc(a1-2)Gal,-0.112
same,glycan array binding signal (z-score),[1],2.48
same,glycan array binding signal (z-score),[2],2.46
same,glycan array binding signal (z-score),[3],-0.271
same,glycan array binding signal (z-score),[4],-0.236
same,glycan array binding signal (z-score),Fuc(a1-4)GlcNAc,-0.188
same,glycan array binding signal (z-score),[5],-0.31
same,glycan array binding signal (z-score),[6],-0.348
same,glycan array binding signal (z-score),[7],6.24
same,glycan array binding signal (z-score),Gal3S(b1-4)GlcNAc6S,-0.224
same,glycan array binding signal (z-score),[8],2.4
same,glycan array binding signal (z-score),[9],1.02
same,glycan array binding signal (z-score),Neu5Ac(b1-6)GalNAc,0.697
same,glycan array binding signal (z-score),[10],-0.29
B2,glycan array binding signal (z-score),Fuc(a1-2)Gal,0.647
same,glycan array binding signal (z-score),Fuc(a1-2)Gal(b1-3)GlcNAc,0
same,glycan array binding signal (z-score),Fuc(a1-2)[Gal(a1-3)]Gal,4.04
same,glycan array binding signal (z-score),Gal(a1-3)Gal(b1-3)GlcNAc,-0.623
same,glycan array binding signal (z-score),Gal(a1-3)Gal(b1-4)Glc,-0.487
same,glycan array binding signal (z-score),Gal(a1-6)Glc,-0.427
same,glycan array binding signal (z-score),Gal(b1-3)Gal(b1-4)GlcNAc,-0.488
same,glycan array binding signal (z-score),[11],-0.48
same,glycan array binding signal (z-score),[12],-0.279
same,glycan array binding signal (z-score),[13],0.314
same,glycan array binding signal (z-score),[14],-0.489
same,glycan array binding signal (z-score),Gal3S(b1-4)Glc,-0.325
same,glycan array binding signal (z-score),Gal6S(b1-4)Glc6S,4.01
same,glycan array binding signal (z-score),Gal6S(b1-4)GlcNAc6S,6.72
same,glycan array binding signal (z-score),[15],-0.356
same,glycan array binding signal (z-score),[16],4.61
same,glycan array binding signal (z-score),[17],1.57
same,glycan array binding signal (z-score),[18],4.1
same,glycan array binding signal (z-score),[19],-0.352
same,glycan array binding signal (z-score),[20],-0.547
same,glycan array binding signal (z-score),[21],-0.647
same,glycan array binding signal (z-score),[22],-0.693
same,glycan array binding signal (z-score),Neu5Ac(a2-8)Neu5Ac,-0.544
same,glycan array binding signal (z-score),[23],-0.422
same,glycan array binding signal (z-score),[24],-0.263
